Source: PubChem BioAssay
Calls of active or inactive are those of the source.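 Rule for the calls, unless noted: active = fluorescence slope after compound addition differing from the mean of all screened samples at 99.7% confidence, in either direction; inactive = the rest.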

Key:
[1] = inhibitors of TNFa-induced NFkB p65 translocation, primary screen, imaging, HUVEC, MLSMR starter and 10KST1 sets (AID 438;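 active = inhibition above 20% together with a positive visual image hit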;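 note: compound added about 3h40 before a 20 min TNFalpha stimulation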;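 for inhibition: signal is the nuclear over cytoplasmic p65 intensity ratio per well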); details: HUVEC TNFa-induced p65 nuclear translocation; cell count: measured here: nuclei count (cytotoxicity indicator), at 2.08 µM; inhibition: at 2 µM, stronger effect = higher value, 0% TNFa-plus-vehicle, 100% no-TNFa wells
[2] = inhibitors of mutant huntingtin aggregation, primary screen, imaging, exon1htt(103Q)mCFP cells, high-content imaging (AID 483;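 active = visual image review flags a hit and inhibition of aggregation exceeds 20%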;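 note: compound exposure lasted 3 days before fixation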;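 for nuclei count: percent of the per-plate median nuclei count of sample wells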); details: exon1htt(103Q)mCFP cell line, aggregate imaging, at 2 µM; inhibition of aggregation: stronger effect = higher value; nuclei count: measured here: cell count, toxicity
[3] = inhibitors of E-selectin induction by TNFa, primary screen, imaging, HUVEC, immunofluorescence, MLSMR starter and 10KST1 sets (AID 487;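 active = visually confirmed hit in the image check and inhibition above 20%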;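 for inhibition: signal is fraction of cell area covered by stained E-selectin grains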;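 for nuclei count: 100% = median nuclei count of all wells on the same plate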); details: HUVEC TNFalpha-induced E-selectin immunofluorescence imaging, at 2 µM; inhibition: stronger effect = higher value; nuclei count: measured here: cell number, toxicity
[4] = target: Voltage-gated potassium channel subunit beta-2 (Rattus norvegicus) (UniProt P62483); assay: KvBeta enzyme negative modulators, primary screen, biochemical, NADPH fluorescence (AID 622;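 active = fluorescence slope higher than the sample average by over 3 SD, cut at about -0.22 in these data, passing the limit was not always enough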;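 note: slope of raw intensity against log time taken from 70 to 1610 s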); details: recombinant KvBeta, 4-cyanobenzaldehyde reduction, at 10 µM, stronger effect = higher value
[5] = target: Voltage-gated potassium channel subunit beta-2 (Rattus norvegicus) (UniProt P62483); assay: KvBeta positive modulators, primary screen, biochemical, NADPH fluorescence (AID 623;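 active = NADPH fluorescence slope more negative than the mean of all samples by about 3 SD, 99.7% confidence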;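 note: fluorescence intensity change per second fitted from 20 to 320 s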); details: Recombinant KvBeta, NADPH fluorescence decrease slope, 10 min; at 10 µM; stronger effect = lower value
[6] = target: Alpha-2C adrenergic receptor (Homo sapiens) (UniProt P18825); assay: modulators of alpha2C/GIRK thallium flux, primary screen, cell-based, HEK293 alpha2C/GIRK1/2 (AID 624); details: thallium flux BTC fluorescence, at 10 µM, actives lie on both sides;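 note: slope of fluorescence ratio to pre-addition baseline per second over 15 to 24 s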
[7] = inhibitors of Sendai virus-induced IRF3 signaling, primary screen, TLR/RLR signaling modifier project, cell-based, Sendai virus stimulus, luciferase, 10K MLSCN set (AID 602276;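 active = inhibition at or above 50% at 10 µM; inactive = inhibition below 50%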;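 note: firefly luciferase from ISG56 promoter only with Renilla not read in this screen; 0% = Sendai virus plus DMSO and 100% = medium plus DMSO without virus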); details: HEK293 RL24 IRF3 luciferase reporter, at 10 µM, stronger effect = higher value
[8] = inhibitors of poly I:C-induced TLR3 signaling, primary screen, cell-based, poly I:C stimulus, luciferase, 10K MLSCN set (AID 602277;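 active = inhibition of the reporter signal at or above 50%; inactive = inhibition below 50%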); details: HEK293-TLR3 RL24 IRF3 luciferase reporter, at 10 µM, stronger effect = higher value

Chain of Alpha-2C adrenergic receptor (Homo sapiens) (P18825 whole entry, looked up): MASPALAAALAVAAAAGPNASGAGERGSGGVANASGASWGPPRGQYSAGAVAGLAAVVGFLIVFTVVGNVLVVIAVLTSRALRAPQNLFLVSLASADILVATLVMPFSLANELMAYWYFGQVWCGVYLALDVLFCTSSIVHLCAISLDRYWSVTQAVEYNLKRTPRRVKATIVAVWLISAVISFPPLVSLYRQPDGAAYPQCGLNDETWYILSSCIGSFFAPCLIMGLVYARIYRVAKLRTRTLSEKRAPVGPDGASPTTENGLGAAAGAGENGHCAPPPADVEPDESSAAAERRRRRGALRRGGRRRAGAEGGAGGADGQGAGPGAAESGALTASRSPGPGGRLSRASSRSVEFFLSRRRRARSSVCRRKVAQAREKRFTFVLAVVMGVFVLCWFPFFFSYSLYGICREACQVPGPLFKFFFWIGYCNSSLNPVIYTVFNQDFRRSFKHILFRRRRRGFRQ
Chain of Voltage-gated potassium channel subunit beta-2 (Rattus norvegicus) (P62483 whole entry, looked up): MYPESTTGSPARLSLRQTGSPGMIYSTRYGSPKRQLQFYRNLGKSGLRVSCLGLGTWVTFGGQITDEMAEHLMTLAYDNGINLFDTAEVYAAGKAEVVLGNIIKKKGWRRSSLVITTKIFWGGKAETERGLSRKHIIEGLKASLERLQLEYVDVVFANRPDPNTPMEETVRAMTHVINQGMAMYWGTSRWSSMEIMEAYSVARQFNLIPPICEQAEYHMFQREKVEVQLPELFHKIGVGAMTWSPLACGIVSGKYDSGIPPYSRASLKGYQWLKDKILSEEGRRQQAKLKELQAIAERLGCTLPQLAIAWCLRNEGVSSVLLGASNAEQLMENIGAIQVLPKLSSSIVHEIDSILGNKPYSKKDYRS

| SMILES | cell count [1] | inhibition [1] | inhibition of aggregation [2] | nuclei count [2] [%] | inhibition [3] | nuclei count [3] [%] | fluorescence slope [4] | NADPH fluorescence slope [5] | slope [6] | inhibition [7] | inhibition [8] |
| --- | --- | --- | --- | --- | --- | --- | --- | --- | --- | --- | --- |
| Cn1c(=O)[nH]c(=O)c2c1nc(N1CCc3ccccc3C1)n2CCSc1nc2ccccc2s1 | 404 | 4.7% (inactive) | 4.4% (inactive) | 105 | -34.8% (inactive) | 118 | -0.502 (inactive) | -4.2e-05 (inactive) | 0.00385 (inactive) | 19.3% (inactive) | 23% (inactive) |
| O=C(O)c1cccc(NC(=O)C2C3C=CC(C3)C2C(=O)OCC(F)(F)C(F)F)c1 (centres undefined) | 683 | 8.3% (inactive) | 28.9% (inactive) | 47.7 | -33.6% (inactive) | 98.7 | -0.38 (inactive) | -3.4e-05 (inactive) | 0.00482 (inactive) | 10.2% (inactive) | 26% (inactive) |
| O=C(Nc1cccc(F)c1)c1cccc(S(=O)(=O)N2CCOCC2)c1 | 566 | 3% (inactive) | -14% (inactive) | 94.3 | -38.9% (inactive) | 92.1 | -0.504 (inactive) | -5.2e-05 (inactive) | 0.00763 (inactive) | 10.5% (inactive) | 98.3% (active) |
| O=S(=O)(NCc1ccccn1)c1ccc2c(c1)OCCO2 | 673 | 11.1% (inactive) | -27.1% (inactive) | 99.3 | -3.6% (inactive) | 102 | -0.354 (inactive) | -8e-05 (inactive) | 0.00513 (inactive) | 3.8% (inactive) | 5.59% (inactive) |
| Cn1c(=O)[nH]c(=O)c2c1nc(N1CCCCC1)n2CCSc1ncccn1 | 637 | -11.8% (inactive) | -16.6% (inactive) | 93 | -20.6% (inactive) | 122 | -0.438 (inactive) | -6.7e-05 (inactive) | 0.00492 (inactive) | 10% (inactive) | 25.5% (inactive) |
| CC(C)COC(=O)C1[C@H]2C(=O)N(Cc3cccs3)C[C@]23C=C[C@H]1O3 (some centres undefined) | 483 | 3.3% (inactive) | -2.4% (inactive) | 97.4 | -44.8% (inactive) | 127 | -0.393 (inactive) | -1.4e-05 (inactive) | 0.00385 (inactive) | 9.95% (inactive) | 32.4% (inactive) |
| Cn1c(=O)cc(OCCCC(=O)N2CCCCC2)c2ccccc21 | 372 | 8.3% (inactive) | -21.8% (inactive) | 96.2 | -22.3% (inactive) | 112 | -0.578 (inactive) | 1.8e-05 (inactive) | 0.00683 (inactive) | -4.34% (inactive) | 36.6% (inactive) |
| Cc1ccc(S(=O)(=O)N2CCCC(C(=O)NC3=NCCS3)C2)cc1 (centres undefined) | 306 | 7.4% (inactive) | -0.7% (inactive) | 111 | -27.5% (inactive) | 106 | -0.601 (inactive) | -3.9e-05 (inactive) | 0.00373 (inactive) | 14.7% (inactive) | 13.5% (inactive) |
| Cc1ccc(C(=O)OCC(=O)Nc2ccc3c(c2)OCO3)o1 | 429 | 14.6% (inactive) | 17.6% (inactive) | 99.5 | 8.1% (inactive) | 112 | -0.595 (inactive) | -5.5e-05 (inactive) | 0.00785 (inactive) | -15.7% (inactive) | -12.9% (inactive) |
| CCCCOc1ccc(-c2nnn(C(C)(C)C(=O)OC)n2)cc1 | 602 | -6.3% (inactive) | 7% (inactive) | 67.8 | 1.6% (inactive) | 102 | -0.502 (inactive) | -0.00029 (active) | 0.0068 (inactive) | -33.8% (inactive) | -125% (inactive) |
| COC(=O)C1=C(N)OC2=C(C(=O)CCC2)C1c1cccs1 (centres undefined) | 491 | 3.2% (inactive) | 27.3% (inactive) | 52 | 44.1% (inactive) | 103 | -0.49 (inactive) | -3.8e-05 (inactive) | 0.00743 (inactive) | 2.58% (inactive) | 21.7% (inactive) |
| Cc1ccc(Cn2c(=O)c3ccccc3n3c(CCC(=O)O)nnc23)cc1 | 681 | -13.4% (inactive) | -2.1% (inactive) | 90 | -55.9% (inactive) | 116 | -0.554 (inactive) | 1.7e-05 (inactive) | 0.00669 (inactive) | 0.88% (inactive) | 12.6% (inactive) |
| Cc1ccccc1OCc1nc2ccccc2c(=O)n1/N=C/c1ccco1 | 373 | -13.1% (inactive) | 4% (inactive) | 57.5 | -47.5% (inactive) | 85.3 | -0.46 (inactive) | -4.6e-05 (inactive) | 0.00374 (inactive) | -5.07% (inactive) | -33% (inactive) |
| Cc1cc2ncc(-c3ccc(Cl)cc3)c(N)n2n1 | 930 | -1.7% (inactive) | -6% (inactive) | 129 | -36.3% (inactive) | 125 | -0.583 (inactive) | 2.1e-05 (inactive) | 0.00574 (inactive) | -34% (inactive) | -158% (inactive) |
| CCOCCCNC(=O)C(c1ccccc1)N(Cc1ccc2c(c1)OCO2)C(=O)CNC(C)=O (centres undefined) | 220 | 10.9% (inactive) | 0.6% (inactive) | 94.8 | -63.6% (inactive) | 95.1 | -0.562 (inactive) | -2.1e-05 (inactive) | 0.00624 (inactive) | 10.2% (inactive) | 16.2% (inactive) |
| C=Cn1c(N2CCOCC2)nc2c1c(=O)[nH]c(=O)n2C | 719 | 0.9% (inactive) | -2.7% (inactive) | 62.9 | 21.8% (inactive) | 115 | -0.412 (inactive) | -2.2e-05 (inactive) | 0.00579 (inactive) | 20% (inactive) | 20.4% (inactive) |
| CCOC(=O)CSC1=C(C#N)C(c2ccc(Cl)cc2)C(C(=O)OC)C(=O)N1 (centres undefined) | 495 | 4.4% (inactive) | -24.6% (inactive) | 40.5 | -80% (inactive) | 95.7 | -0.394 (inactive) | -5.6e-05 (inactive) | 0.00371 (inactive) | 7.95% (inactive) | 25.3% (inactive) |
| COc1ccc(C)cc1C(=O)CCC(=O)Nc1ccccc1N1CCOCC1 | 382 | 8.3% (inactive) | 3.1% (inactive) | 103 | -18.1% (inactive) | 113 | -0.605 (inactive) | -5.1e-05 (inactive) | 0.00373 (inactive) | 18.5% (inactive) | 18.2% (inactive) |
| CC(=O)Nc1ccc(NC(=O)c2cc(C)nn2-c2ccccc2)cc1 | 687 | -6.1% (inactive) | -15.3% (inactive) | 112 | -36.4% (inactive) | 129 | -0.539 (inactive) | -1.7e-06 (inactive) | 0.00394 (inactive) | -3.81% (inactive) | 0.294% (inactive) |
